Source: PubChem BioAssay (NCATS)
Results filed as inconclusive are left out. The source made the active and inactive calls. Calls come from the whole dose curve; as a rule, active = well fitted curve in the direction sought with a large enough effect; inconclusive = small, poorly fitted or top-dose-only effect, or another doubt; inactive = no such curve, though single readings can be large; an effect the other way counts as inactive or inconclusive.

Assays:
[1] = Quantitative High-Throughput drug screen in 47 multiple myeloma cell lines against the NCATS MIPE library collection: H1112_PLB cell viability assay (AID 1918967; note: nearly all actives have a fitted effect of over 30% in size); settings: H1112 myeloma cells viability, ATP luminescence, 48 h; series mostly up to 45.8 µM
Outline: (§1)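 Steps: seed 500 cells per well; pin-transfer MIPE 4.0 library; incubate 48 h at 37C, 5% CO2, humidified; add CellTiter-Glo, 5 min room temperature; read luminescence.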

[2] = Quantitative High-Throughput drug screen in 47 multiple myeloma cell lines against the NCATS MIPE library collection: Karpas25_ECACC cell viability assay (AID 1918968; note: nearly all actives have a fitted effect of over 35% in size); settings: Karpas25 myeloma viability, CellTiter-Glo ATP, 48 h; series mostly up to 45.8 µM
Outline: as §1

[3] = Quantitative High-Throughput drug screen in 47 multiple myeloma cell lines against the NCATS MIPE library collection: KMS27_JCRB cell viability assay (AID 1918970); settings: KMS27 myeloma cells, CellTiter-Glo ATP viability, 48 h; series mostly up to 45.8 µM; note: nearly all actives have a fitted effect of over 30% in size
Outline: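 Each line is seeded at 500 cells per well and treated with library compounds for 48 hours under 37 °C, 5% CO2. CellTiter-Glo is then added for 5 min at room temperature before median relative luminescence is recorded.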

[4] = Quantitative High-Throughput drug screen in 47 multiple myeloma cell lines against the NCATS MIPE library collection: KMS12BM_JCRB cell viability assay (AID 1918971); settings: KMS12BM myeloma viability, CellTiter-Glo ATP, 48 h; series mostly up to 45.8 µM; note: nearly all actives have a fitted effect of over 35% in size
Outline: as §1

[5] = Quantitative High-Throughput drug screen in 47 multiple myeloma cell lines against the NCATS MIPE library collection: KMS26_JCRB cell viability assay (AID 1918975); settings: KMS26 myeloma cells viability, CellTiter-Glo ATP, 48 h; series mostly up to 45.8 µM; note: nearly all actives have a fitted effect of over 45% in size
Outline: as §1

[6] = Quantitative High-Throughput drug screen in 47 multiple myeloma cell lines against the NCATS MIPE library collection: MMM1_PLB cell viability assay (AID 1918976); settings: MMM1 myeloma cells viability, CellTiter-Glo, 48 h; series mostly up to 45.8 µM; note: nearly all actives have a fitted effect of over 35% in size
Outline: (§2)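 qHTS format: cells plated (500/well), pin-dosed with MIPE 4.0 compounds, kept 48 h at 37 °C. Readout was CellTiter-Glo luminescence, median RLU.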

[7] = Quantitative High-Throughput drug screen in 47 multiple myeloma cell lines against the NCATS MIPE library collection: MOLP8_DSMZ cell viability assay (AID 1918977); settings: MOLP8 myeloma viability, CellTiter-Glo ATP luminescence, 48 h; series mostly up to 45.8 µM; note: nearly all actives have a fitted effect of over 45% in size
Outline: as §2

[8] = Quantitative High-Throughput drug screen in 47 multiple myeloma cell lines against the NCATS MIPE library collection: KMS12PE_JCRB cell viability assay (AID 1918972); settings: KMS12PE myeloma viability, CellTiter-Glo ATP, 48 h; series mostly up to 45.8 µM; note: nearly all actives have a fitted effect of over 30% in size
Outline: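 Luminescent ATP measurement with CellTiter-Glo gives viability, scaled between DMSO-only wells (100%) and media-only wells (0%). Cells, 500 per well, faced library compounds for 48 hours at 37C.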

[9] = Quantitative High-Throughput drug screen in 47 multiple myeloma cell lines against the NCATS MIPE library collection: KMS20_JCRB cell viability assay (AID 1918973); settings: CellTiter-Glo ATP, 48 h; series mostly up to 45.8 µM; note: nearly all actives have a fitted effect of over 45% in size
Outline: as §1

[10] = Quantitative High-Throughput drug screen in 47 multiple myeloma cell lines against the NCATS MIPE library collection: NCIH929_DSMZ cell viability assay (AID 1918978); settings: NCI-H929 myeloma viability, CellTiter-Glo ATP, 48 h; series mostly up to 45.8 µM; note: nearly all actives have a fitted effect of over 35% in size
Outline: as §2

Measured: Potency
Potency is the fitted concentration of half-maximal effect.

CC(=O)N(C)c1cccc(-c2ccnc3c(C(=O)c4cccs4)cnn23)c1
inactive: [1] | [2] | [4] | [5] | [7]
active: [3] 20.9 µM | [6] 2.96 µM

NC1CC1c1ccccc1 (stereo not drawn)
not listed: [3] | [6]
inactive: all other assays above

C#C[C@]1(O)C=C[C@@H]2[C@@H]3CCC4=CC(=O)CC[C@@H]4[C@H]3CC[C@@]21CC
inactive: [1] | [2] | [9] | [5] | [7] | [10]

CN(C)NC(=O)CCC(=O)O
active: [4] 7.43 µM
not listed: [7] | [9]
inactive: all other assays above

CC(N[C@H]1C[C@H]1c1ccccc1)c1ccc2c(c1)OCCO2 (stereo partly drawn)
active: [4] 1.87 µM | [9] 0.001 µM | [5] 5.26 µM
not listed: [6] | [7]
inactive: all other assays above

C[C@]12CC[C@H]3[C@@H](CCC4=CC(=O)CC[C@@]43C)[C@H]1CC[C@H]2O
inactive: [1] | [2] | [3] | [9] | [7] | [10]

CCNC(=O)C[C@@H]1N=C(c2ccc(Cl)cc2)c2cc(OC)ccc2-n2c(C)nnc21
active: [1] 0.743 µM | [2] 2.09 µM | [3] 0.469 µM | [4] 0.235 µM | [8] 0.166 µM | [5] 0.0935 µM | [6] 0.209 µM | [7] 0.209 µM

Oc1ccc2c3c1O[C@H]1c4[nH]c5c(c4C[C@@]4(O)[C@@H](C2)N(CC2CC2)CC[C@]314)C[C@@]1(O)[C@H]2Cc3ccc(O)c4c3[C@@]1(CCN2CC1CC1)[C@H]5O4
inactive: [1] | [2] | [8] | [5] | [7] | [10]

CC(C)(C)c1cc(C=C(C#N)C#N)cc(Br)c1O
active: [1] 16.6 µM | [2] 3.72 µM | [4] 16.6 µM | [9] 13.2 µM | [10] 16.6 µM

CCCN1CCO[C@@H]2c3cc(O)ccc3OC[C@@H]21
inactive: [1] | [2] | [3] | [8] | [10]
active: [4] 14.8 µM | [6] 16.6 µM

N#C[C@H](O[C@@H]1O[C@H](CO[C@@H]2O[C@H](CO)[C@H](O)[C@H](O)[C@H]2O)[C@H](O)[C@H](O)[C@H]1O)c1ccccc1
active: [1] 26.4 µM | [2] 18.7 µM | [4] 20.9 µM | [8] 7.43 µM | [9] 18.7 µM | [5] 20.9 µM | [6] 23.5 µM | [10] 23.5 µM

C1=C2CCCN[C@H]2[C@@H]2C[C@H]1[C@@H]1CCCCN1C2
not listed: [4] | [6] | [9]
inactive: all other assays above

CC(=O)OCC1=C(C(=O)O)N2C(=O)[C@@H](N)[C@@H]2SC1
inactive: [1] | [2] | [7] | [10]
active: [3] 7.43 µM

COc1cc([C@@H]2c3cc4c(cc3[C@@H](O)C3COC(=O)C32)OCO4)cc(OC)c1O (stereo partly drawn)
active: [1] 0.0526 µM | [2] 0.059 µM | [4] 0.0418 µM | [8] 0.0372 µM | [9] 0.0662 µM | [5] 0.105 µM | [6] 0.0935 µM | [7] 0.418 µM | [10] 0.132 µM

CC(C)(O)C=CC(=O)[C@](C)(O)[C@H]1[C@H](O)C[C@]2(C)[C@@H]3CC=C4[C@@H](C=C(O)C(=O)C4(C)C)[C@]3(C)C(=O)C[C@@]12C
active: [1] 2.09 µM | [2] 0.0296 µM | [4] 1.18 µM | [8] 0.0418 µM | [9] 0.0187 µM | [5] 0.0372 µM | [6] 1.32 µM | [7] 0.0469 µM | [10] 0.0469 µM

C#CC1(O)CCC2C3CCC4=CC(=O)CCC4(C)C3CCC21C (stereo not drawn)
inactive: [1] | [2] | [8] | [9] | [10]
active: [4] 4.18 µM | [6] 9.35 µM

C[C@@H]1CC[C@@]2(OC1)O[C@H]1C[C@H]3[C@@H]4CC=C5C[C@@H](O[C@@H]6O[C@H](CO)[C@@H](O[C@@H]7O[C@@H](C)[C@H](O)[C@@H](O)[C@@H]7O)[C@H](O)[C@@H]6O[C@@H]6O[C@@H](C)[C@H](O)[C@@H](O)[C@@H]6O)CC[C@]5(C)[C@@H]4CC[C@]3(C)[C@@H]1[C@H]2C
active: [1] 4.69 µM | [2] 3.32 µM | [3] 0.935 µM | [4] 2.64 µM | [8] 1.32 µM | [9] 4.18 µM | [5] 2.35 µM | [6] 2.35 µM | [7] 1.87 µM | [10] 4.18 µM

CC(=CCCC1=CCC(C2=CC(=O)OC2O)OC1O)CCC1=C(C)CCCC1(C)C (stereo not drawn)
inactive: [1] | [2] | [3] | [8] | [5] | [7]

CC(C)(C)[C@]1(O)C[C@@H]2OC(=O)C[C@@]23C(=O)O[C@@H]2OC(=O)[C@H](O)C213 (stereo partly drawn)
inactive: [1] | [2] | [4] | [7] | [10]

CCOC(=O)c1cncn1[C@H](C)c1ccccc1
active: [4] 5.26 µM | [6] 7.43 µM
inactive: [1] | [2] | [5] | [10]

CC[C@@H]1[C@@H](C)O[C@@](O)([C@@H](C)[C@H](O)[C@H](C)[C@H]2OC(=O)C=CC=C[C@@H](C)[C@@H]([C@@H](C)[C@@H](O)[C@H](C)[C@@]3(O)C[C@H](O[C@H]4C[C@H](O)[C@H](O)[C@H](C)O4)[C@H](CC)[C@@H](C)O3)OC(=O)C=CC=C[C@@H]2C)C[C@H]1O[C@H]1C[C@H](O)[C@H](O)[C@H](C)O1
active: [1] 1.05 µM | [2] 0.743 µM | [3] 0.264 µM | [4] 0.935 µM | [8] 0.372 µM | [9] 0.833 µM | [5] 0.526 µM | [6] 0.743 µM | [7] 0.418 µM | [10] 0.935 µM

N=c1c2c(-c3ccccc3)c(-c3ccccc3)n(Cc3ccccc3)c2ncn1C1CCC(O)CC1 (stereo not drawn)
active: [1] 6.62 µM | [2] 4.18 µM | [4] 6.62 µM | [8] 2.64 µM | [9] 2.64 µM | [5] 26.4 µM | [6] 18.7 µM | [10] 1.32 µM

C[C@H]([C@H](O)CCC(C)(C)O)[C@H]1CC[C@@]2(O)C3=CC(=O)[C@@H]4C[C@@H](O)[C@@H](O)C[C@]4(C)[C@@H]3CC[C@]12C
inactive: [1] | [2] | [8] | [5] | [10]
active: [6] 14.8 µM

CCCC[N+]1(C)[C@H]2CC(OC(=O)[C@H](CO)c3ccccc3)C[C@H]1[C@H]1O[C@H]12 (stereo partly drawn)
inactive: [1] | [2] | [8] | [5] | [10]

c1ccc2c(CN3CCNCC3)cccc2c1
not listed: [3] | [6] | [9]
inactive: all other assays above

C=CCON=C(C[C@H]1O[C@@H]2O[C@]3(C)CC[C@@H]4[C@H](C)CC[C@@H]([C@H]1C)[C@@]24OO3)[C@H]1O[C@@H]2O[C@]3(C)CC[C@H]4[C@H](C)CC[C@@H]([C@@H]1C)[C@@]24OO3
active: [1] 0.469 µM | [2] 0.209 µM | [4] 0.148 µM | [9] 0.372 µM | [5] 0.264 µM | [6] 0.187 µM | [7] 0.235 µM | [10] 0.148 µM

C[C@@H]1[C@H](O)[C@@H](C)C=CC=CCCC=CC=CC=CC=C[C@H](O[C@H]2O[C@@H](C)[C@H](O)[C@@H](N)[C@@H]2O)CC2O[C@](O)(C[C@@H](O)[C@H](O)CC[C@@H](O)C[C@@H](O)C[C@@H](O)CC(=O)O[C@H]1C)C[C@H](O)[C@H]2C(=O)O
not listed: [4] | [6] | [9]
inactive: all other assays above

CCN(CC)C(=O)c1ccc(C2=CC3(CCNCC3)Oc3cccc(O)c32)cc1
active: [6] 10.5 µM
not listed: [3] | [4] | [8]
inactive: all other assays above

CC=C(C)C(=O)O[C@H]1C(C)=C2[C@@H]3OC(=O)[C@@](C)(O)[C@@]3(O)[C@@H](OC(=O)CCC)C[C@](C)(OC(C)=O)[C@@H]2[C@@H]1OC(=O)CCCCCCC
active: [1] 0.526 µM | [2] 0.0833 µM | [4] 0.0418 µM | [5] 0.0296 µM | [6] 0.0235 µM | [7] 0.0418 µM | [10] 0.332 µM

O=S(=O)(F)Cc1ccccc1
active: [2] 2.64 µM
inactive: [1] | [4] | [8] | [7] | [10]

Cc1[nH]nc2ccc(-c3cncc(OC[C@@H](N)Cc4c[nH]c5ccccc45)c3)cc12
inactive: [8]
active: [1] 0.935 µM | [2] 2.35 µM | [4] 2.64 µM | [9] 1.18 µM | [5] 1.18 µM | [6] 1.18 µM | [7] 0.264 µM | [10] 1.05 µM

CC1=C(O)C(=O)C=C2C1=CC=C1[C@@]2(C)CC[C@@]2(C)[C@@H]3C[C@](C)(C(=O)O)CC[C@]3(C)CC[C@]12C
active: [1] 1.32 µM | [2] 0.833 µM | [4] 0.526 µM | [8] 1.05 µM | [9] 0.935 µM | [5] 0.418 µM | [6] 1.18 µM | [7] 0.418 µM | [10] 0.372 µM

CCN1C[C@]2(OC(=O)c3ccccc3NC(C)=O)CC[C@H](OC)[C@@]34[C@H]5CC6[C@@H](OC)C[C@](O)(C(C[C@@H]23)[C@@H]14)[C@@]5(O)[C@@H]6OC
inactive: [1] | [2] | [8] | [5] | [10]

O=C(NCC1CCOCC1)c1cnc(Nc2ccc(Cl)cc2Cl)nc1C(F)(F)F
active: [1] 5.9 µM | [2] 4.69 µM | [6] 20.9 µM | [10] 4.69 µM
inactive: [5]

CN1CCN(c2ccc([N+](=O)[O-])c3no[n+]([O-])c23)CC1
active: [1] 23.5 µM | [2] 18.7 µM | [3] 20.9 µM | [4] 18.7 µM | [8] 16.6 µM | [9] 8.33 µM | [6] 20.9 µM | [10] 11.8 µM
